# Measured values from PubChem BioAssay (EPA / NIEHS).
# Results filed as inconclusive are left out. Calls of active or inactive are those of the source. Rule for the calls: active = hit-call score of the fitted dose curve at least 0.9, where 1 is the maximum; inconclusive = response in the unintended direction; inactive = score below 0.9.
# What was measured:
# [1] = target: Cytochrome P450 2C19 (Homo sapiens) (UniProt P33261); assay: NVS_ADME_hCYP2C19: NovaScreen (NVS) CYP450-related Enzyme Activity (ADME) Assay for human CYP2C19 (AID 2283113);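 for AC50: potency for inhibition seen as loss of fluorescent signal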
# Procedure, shortened: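 Chemicals first screened in duplicate at 10 uM against recombinant human enzyme produced in insect cells; confirmed actives then run as concentration series. Fluorogenic substrate turnover read by fluorescence after 1 h, normalised to acetonitrile.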
# [2] = target: human CYP2C9, CYP2C9 (gene 1559) (UniProt P11712); assay: NVS_ADME_hCYP2C9: NovaScreen (NVS) CYP450-related Enzyme Activity (ADME) Assay for human CYP2C9 (AID 2283108)
# Procedure, shortened: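 Fluorescence readout of CYP2C9 activity (SF9-expressed human enzyme) at 0.75 h. The primary screen used 10 uM in duplicate, with concentration-response follow-up for actives; acetonitrile was the negative control.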
# [3] = target: human Acid Phosphatase 1 (ACP1), ACP1 (gene 52) (UniProt P24666); assay: NVS_ENZ_hACP1: NovaScreen (NVS) Enzymatic Assay for human Acid Phosphatase 1 (ACP1) (AID 2283136)
# Procedure, shortened: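 Cell-free fluorescence read-out of phosphatase activity, substrate and product separated by mobility shift, taken 1.5 h after compound addition; protein produced in Sf9. Single 25 uM duplicate screen, followed by concentration series for actives, scored as signal loss relative to DMSO.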
# [4] = target: Cytochrome P450 3A4 (Homo sapiens) (UniProt P08684); assay: NVS_ADME_hCYP3A4: NovaScreen (NVS) CYP450-related Enzyme Activity (ADME) Assay for human CYP3A4 (AID 2283110)
# Procedure, shortened: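 Compounds screened in duplicate at 10 uM, with follow-up concentration-response for actives, against insect-cell-expressed recombinant enzyme. Activity read by fluorescence 0.33 h after dosing; loss of signal versus acetonitrile control indicates inhibition.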
# [5] = target: human Caspase 5 (CASP5), CASP5 (gene 838) (UniProt P51878); assay: NVS_ENZ_hCASP5: NovaScreen (NVS) Enzymatic Assay for human Caspase 5 (CASP5) (AID 2283137)
# Procedure, shortened: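 Loss of fluorescent signal versus DMSO scored for E. coli-derived human CASP5 cleaving a fluorescent substrate, 2 h post-dosing; compounds first tested at 25 uM in duplicate, hits rerun in concentration series with 50 uM top concentration.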
# Sequence of human Caspase 5 (CASP5), CASP5 (gene 838) (P51878 whole entry, looked up): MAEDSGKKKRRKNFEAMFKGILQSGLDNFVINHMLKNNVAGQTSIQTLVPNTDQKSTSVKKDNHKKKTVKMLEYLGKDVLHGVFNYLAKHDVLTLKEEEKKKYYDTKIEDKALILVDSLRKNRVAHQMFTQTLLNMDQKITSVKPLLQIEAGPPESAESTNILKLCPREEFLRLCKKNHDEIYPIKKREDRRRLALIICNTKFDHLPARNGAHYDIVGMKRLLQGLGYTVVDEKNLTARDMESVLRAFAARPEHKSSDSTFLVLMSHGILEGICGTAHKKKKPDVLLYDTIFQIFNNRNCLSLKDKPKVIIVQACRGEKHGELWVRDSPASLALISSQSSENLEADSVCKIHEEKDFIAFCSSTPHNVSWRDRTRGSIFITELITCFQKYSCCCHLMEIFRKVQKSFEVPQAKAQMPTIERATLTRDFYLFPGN
# Sequence of human CYP2C9, CYP2C9 (gene 1559) (P11712 whole entry, looked up): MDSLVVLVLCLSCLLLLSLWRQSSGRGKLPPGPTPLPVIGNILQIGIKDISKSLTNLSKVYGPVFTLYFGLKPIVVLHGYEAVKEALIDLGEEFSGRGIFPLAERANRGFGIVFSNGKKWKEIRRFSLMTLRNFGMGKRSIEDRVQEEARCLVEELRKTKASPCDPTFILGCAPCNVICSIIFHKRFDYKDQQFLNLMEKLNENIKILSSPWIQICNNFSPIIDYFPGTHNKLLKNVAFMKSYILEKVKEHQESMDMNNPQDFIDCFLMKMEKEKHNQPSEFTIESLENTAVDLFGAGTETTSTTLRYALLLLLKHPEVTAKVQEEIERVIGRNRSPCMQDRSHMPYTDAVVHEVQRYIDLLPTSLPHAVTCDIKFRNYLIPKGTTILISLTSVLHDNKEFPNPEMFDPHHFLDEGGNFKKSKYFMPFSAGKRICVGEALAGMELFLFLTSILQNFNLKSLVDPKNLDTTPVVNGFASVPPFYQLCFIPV
# Sequence of Cytochrome P450 3A4 (Homo sapiens) (P08684 whole entry, looked up): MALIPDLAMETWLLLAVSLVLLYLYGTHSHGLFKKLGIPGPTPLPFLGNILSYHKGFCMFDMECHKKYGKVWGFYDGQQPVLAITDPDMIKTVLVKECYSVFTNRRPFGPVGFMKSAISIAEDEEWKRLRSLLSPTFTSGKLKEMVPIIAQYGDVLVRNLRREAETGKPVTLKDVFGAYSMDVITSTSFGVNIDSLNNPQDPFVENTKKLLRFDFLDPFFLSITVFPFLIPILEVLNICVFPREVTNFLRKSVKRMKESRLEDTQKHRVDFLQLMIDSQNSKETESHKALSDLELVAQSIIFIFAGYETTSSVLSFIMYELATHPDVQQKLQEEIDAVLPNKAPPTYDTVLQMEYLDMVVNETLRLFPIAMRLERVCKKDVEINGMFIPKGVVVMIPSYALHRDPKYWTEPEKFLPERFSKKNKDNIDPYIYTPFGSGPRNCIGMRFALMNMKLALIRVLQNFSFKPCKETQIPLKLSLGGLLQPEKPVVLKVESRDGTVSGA
# Sequence of human Acid Phosphatase 1 (ACP1), ACP1 (gene 52) (P24666 whole entry, looked up): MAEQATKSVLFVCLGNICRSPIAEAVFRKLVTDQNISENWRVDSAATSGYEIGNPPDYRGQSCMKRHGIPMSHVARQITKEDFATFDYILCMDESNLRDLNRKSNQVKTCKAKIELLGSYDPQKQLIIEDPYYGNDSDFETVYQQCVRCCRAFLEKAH
smiles,measurement,setting,value
COC(=O)[C@H]1[C@H]2C[C@@H]3c4[nH]c5cc(OC)ccc5c4CCN3C[C@H]2C[C@@H](OC(=O)c2cc(OC)c(OC)c(OC)c2)[C@@H]1OC,AC50,[1],7.91 µM (active)
S=c1[nH]c2ccccc2s1,AC50,[2],7.33 µM (active)
same,AC50,[1],1.92 µM (active)
CSc1ccc(Oc2ccc(S(N)(=O)=O)cc2CN(C)C)cc1C,AC50,[2],4.84 µM (active)
same,AC50,[1],4.05 µM (active)
COc1ccc(OC(F)(F)F)cc1CN[C@H]1CCCN[C@H]1c1ccccc1,outcome,[3],inactive
CCCCCCCCCC[N+](C)(C)[O-],outcome,[1],inactive
CC1(C)C(=O)NC(=O)N1CO,outcome,[4],inactive
O=C1OC(c2ccc(O)cc2)(c2ccc(O)cc2)c2ccccc21,AC50,[2],6.81 µM (active)
same,AC50,[1],0.586 µM (active)
CCCCCCC(CCCCCCCCCCC(=O)OCC(COC(C)=O)OC(C)=O)OC(C)=O (configuration not stated),AC50,[2],1.41 µM (active)
same,AC50,[5],13.7 µM (active)
O=C(N[C@@H](c1ccccc1)[C@@H]1CCCCN1)c1cccc(C(F)(F)F)c1Cl,AC50,[2],3.27 µM (active)
same,outcome,[4],inactive
same,outcome,[1],inactive
CC(=O)OC1CC(C)OC(C)O1 (configuration not stated),AC50,[2],4.37 µM (active)
same,AC50,[1],15.1 µM (active)
CCCCCCCCCCCCCCCCO,AC50,[1],12.6 µM (active)
Cc1c(C)c2c(c(C)c1O)CCC(C)(COc1ccc(CC3SC(=O)NC3=O)cc1)O2 (configuration not stated),outcome,[2],inactive
CCC(C)N(C)C(=O)c1cc2ccccc2c(-c2ccccc2Cl)n1 (configuration not stated),AC50,[2],4.2 µM (active)
O=C1c2c(O)cccc2Cc2cccc(O)c21,AC50,[5],0.235 µM (active)
CC(C)OC(=O)C(C)(C)Oc1ccc(C(=O)c2ccc(Cl)cc2)cc1,outcome,[2],inactive
same,AC50,[1],4.67 µM (active)
O=C1CCCCC1,outcome,[5],inactive
CC(=O)CC(c1ccccc1)c1c(O)c2ccccc2oc1=O (configuration not stated),outcome,[1],inactive
CCCCC(CC)COP(=O)(OCC(CC)CCCC)OCC(CC)CCCC (configuration not stated),outcome,[2],inactive
same,outcome,[1],inactive
